# Laboratory results: PubChem BioAssay AID2284362 (EPA ToxCast)
# Inconclusive results are not listed. Activity calls are given as the source filed them. Rule for the calls: active = hit-call score of the fitted dose curve at least 0.9, where 1 is the maximum; inconclusive = response in the unintended direction; inactive = score below 0.9.
# Assay: CCTE_Mundy_HCI_iCellGABA_NOG_NeuriteCount: CCTE's Neurite Outgrowth Assay in iCellGABA cells for Neurite Count, Mundy Lab
# Method: CCTE_Mundy_HCI_iCellGABA_NOG is a multiplexed, cell-based-readout assay that uses iCell GABANeurons from FUJIFILM Cellular Dynamics, Inc. (FCDI), human GABAergic enriched neurons derived from induced pluripotent stem (iPS) cells, with measurements taken at 50.33 hours after chemical dosing in a microplate: 96-well plate.CCTE_Mundy_HCI_iCellGABA_NOG_NeuriteCount is one of four components of the CCTE_Mundy_HCI_iCellGABA_NOG assay. It measures neurite outgrowth related to number of neurites using High Content Imaging of fluorescently labelled markers.Data from the assay component CCTE_Mundy_HCI_iCellGABA_NOG_NeuriteCount was analyzed at the endpoint CCTE_Mundy_HCI_iCellGABA_NOG_NeuriteCount in the positive analysis fitting direction relative to DMSO as the negative control and baseline of activity. Using a type of morphology reporter, loss-of-signal activity can be used to understand developmental effects.
# Exposure starts 2 hours post-plating by adding 10 ul of the working solution to 90 ul of media in the wells for a 1/10 dilution. Forty-eight hours after chemical treatment cells are fixed by direct addition of 100 ul of warm (37C) Dulbecco's phosphate buffered saline (DPBS) fixative solution containing 8% paraformaldehyde, 8% sucrose, and 0.1% of 3 mg/ml Hoechst 33342 into each well. Primary antibodies are prepared by dilution in Immunocytochemical Staining Buffer (ISB), 10X Dulbecco's PBS, 0.1% Saponin, 5% Bovine Serum Albumin, 0.5% NaN3 (Sodium Azide) and betaIII-tubulin (rabbit anti-betaIII-tubulin, 1:800) followed by Alexa Fluor-488 secondary (1:500) to label neuronal cell bodies and neurites. A Cellomics ArrayScan VTi HCS Reader is used for automated image acquisition and analysis of neurite outgrowth.
Structure (SMILES),AC50,outcome
CCOP(=S)(OCC)Oc1nc(Cl)c(Cl)cc1Cl,30.1 µM (active),
COP(=O)(NC(C)=O)SC (centres undefined),,inactive
CCOP(=O)(OCC)Oc1nc(Cl)c(Cl)cc1Cl,,inactive
CCOP(=S)(OCC)Oc1cc(C)nc(C(C)C)n1,76.5 µM (active),
CCCCSP(=O)(SCCCC)SCCCC,65.2 µM (active),
COP(=O)(OC)OC=C(Cl)Cl,,inactive
CCCSP(=O)(OCC)Oc1ccc(Br)cc1Cl (centres undefined),,inactive
CCOP(=S)(OCC)SCSCC,,inactive
CCOP(=S)(OCC)SCSC(C)(C)C,81.4 µM (active),
CCOP(=S)(OCC)Oc1ccc2c(C)c(Cl)c(=O)oc2c1,71.2 µM (active),
COP(=O)(OC)OC(Br)C(Cl)(Cl)Br (centres undefined),16.1 µM (active),
CNC(=O)CSP(=S)(OC)OC,,inactive
COP(=O)(OC)O/C(C)=C/C(=O)N(C)C,,inactive
CCOP(=S)(OCC)OC(Cl)C(Cl)(Cl)Cl (centres undefined),29.7 µM (active),
CNC(=O)CSP(=O)(OC)OC,,inactive
COP(=O)(OC)C(O)C(Cl)(Cl)Cl (centres undefined),,inactive
CCOC(=O)CC(SP(=O)(OC)OC)C(=O)OCC (centres undefined),,inactive
COP(=O)(OC)O/C(=C\Cl)c1cc(Cl)c(Cl)cc1Cl,66.5 µM (active),
COP(=S)(OC)SCN1C(=O)c2ccccc2C1=O,74.2 µM (active),
CCOP(=O)(SC(C)CC)N1CCSC1=O (centres undefined),,inactive
CCOC(=O)CC(SP(=S)(OC)OC)C(=O)OCC (centres undefined),74.1 µM (active),
CCOP(=S)(Oc1cnc(C(C)(C)C)nc1)OC(C)C (centres undefined),,inactive
CCN(CC)c1nc(C)cc(OP(=S)(OC)OC)n1,89.1 µM (active),
COP(N)(=O)SC (centres undefined),,inactive
